Source: PubChem
T cruzi growth-1 – inhibitors of T. cruzi proliferation | T. cruzi beta-gal in NIH3T3, GalScreen luminescence, 90 h | inhibition, % at 8.34 µM | hit rate 5.9% among 77,000 | AID 624255;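 active = mean inhibition above about 93%, with at least 55% of replicates each passing it, limit read from the data, passing the limit was not always enough; inconclusive = only one of those two conditions holds; inactive = neither condition holds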
Pf Dd2 growth – inhibitors of Plasmodium falciparum Dd2 growth; P. falciparum Dd2 growth, SYBR Green, 72 h; hits give low values; hit rate 2.3% among 94,000; activity change, % at 10 µM; AID 1159554; in the data active = activity change below about -80%; inconclusive = no clear call, values can overlap the other calls
C diff HTS – inhibitors of Clostridium difficile growth; hit rate 0.25% among 86,000; growth activity, negative = inhibition, % at 16 µg/mL (by protocol); AID 1259249; Clostridium difficile clinical isolate growth, OD600, 24 h; hits give low values;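 active = mean growth activity at or below -80% and every replicate also at or below -80%; inconclusive = mean at or below -80% but some replicate above -80%; inactive = mean growth activity above -80%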;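 also: 0% = DMSO wells and -100% = levofloxacin 16 µg/mL wells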
T cruzi growth-2 – blocks T. cruzi growth in NIH3T3 host cells | shares compounds with T cruzi growth-1 | T. cruzi beta-gal in NIH3T3, GalScreen luminescence, 90 h | inhibition, % at 8.35 µM | hit rate 72% among 5,600;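 active = mean replicate inhibition above about 95% and at least 55% of replicates individually reaching it, limit read from the data; inconclusive = only one of the two criteria is met; inactive = neither criterion is met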
T cruzi growth-3 – inhibitors of T. cruzi proliferation | shares compounds with T cruzi growth-1 | T. cruzi beta-gal in NIH3T3, GalScreen luminescence, 90 h | inhibition, % at 2.09 µM | hit rate 21% among 5,600 | AID 651740;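 active = mean inhibition above about 95%, with at least 55% of replicates also reaching it, limit read from the data; inconclusive = meets just one of the two conditions; inactive = meets neither condition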;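 also: plate controls were neutral control median for no effect and positive control median for full effect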
NIH3T3 tox – NIH/3T3 (mouse) viability loss; NIH/3T3 viability, CellTiter-Glo ATP luminescence, 90 h; shares compounds with T cruzi growth-1; hit rate 14% among 5,600; cytotoxicity (signal decrease), % at 8.35 µM; AID 651742;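 active = mean signal decrease across replicates above about 35% based on untreated-well scatter, with enough replicates individually passing, limit read from the data; inconclusive = no rule stated though some were filed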;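 also: 0% = median of neutral control wells and 100% = median of positive control wells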
3T3 cytotox 2 – kills mouse NIH/3T3 fibroblasts | NIH/3T3 viability, CellTiter-Glo ATP luminescence, 90 h | shares compounds with T cruzi growth-1 | inhibition, % at 24.9 µM | AID 651744 | hit rate 56% among 5,600;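 active = mean loss of cell viability signal at or above a set limit, and enough replicates individually reaching it; inconclusive = meets only the mean limit or only the replicate share; inactive = meets neither condition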;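 also: 0% = median of neutral control wells and 100% = median of positive control wells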
* marks the source's active call; other numbers are inactive results. The list is not random: actives were taken first. Their share in the collection is about 6.7%.

`C[C@@H]1CCCCO[C@@H](CN(C)Cc2ccc3c(c2)OCO3)[C@H](C)CN([C@@H](C)CO)C(=O)c2cc(NC(=O)NC3CCCCC3)ccc2O1` gave C diff HTS 13.2.
COc1ccc2c3c(n(C)c2c1)[C@@H](CO)N(C(=O)Nc1ccc(F)cc1)CC31CCN(C(=O)c2ccc3c(c2)OCO3)CC1 was read as Pf Dd2 growth -70.8 and C diff HTS 0.5.
C[C@H]1CN([C@@H](C)CO)S(=O)(=O)c2ccc(C#Cc3ccc(F)cc3)cc2O[C@H]1CN(C)C(=O)NC1CCCC1 was read as T cruzi growth-1 98.7*, Pf Dd2 growth inconclusive, C diff HTS -13.7, T cruzi growth-2 98.6*, T cruzi growth-3 112.8*, NIH3T3 tox 2.4 and 3T3 cytotox 2 104.4*.
COc1ccc(S(=O)(=O)N(C)C[C@@H]2Oc3ccc(NC(=O)Nc4ccc5c(c4)OCO5)cc3C(=O)N([C@H](C)CO)C[C@@H]2C)cc1 was read as T cruzi growth-1 2.3, Pf Dd2 growth -35.8 and C diff HTS -2.8.
For C[C@@H]1CN([C@@H](C)CO)S(=O)(=O)c2ccc(-c3ccccc3)cc2O[C@H]1CN(C)C(=O)C1CC1 the results were T cruzi growth-1 inconclusive, Pf Dd2 growth -12.5, C diff HTS -3.5, T cruzi growth-2 78.0, T cruzi growth-3 29.3, NIH3T3 tox 38.3* and 3T3 cytotox 2 58.8*.
C/C=C/c1ccc2c(c1)O[C@@H](CN(C)C(=O)Nc1ccc(F)cc1)[C@H](C)CN([C@@H](C)CO)S2(=O)=O was read as T cruzi growth-1 -14.5, Pf Dd2 growth 0.9 and C diff HTS 3.2.
`COc1ccccc1C#Cc1ccc2c(c1)[C@@H]1[C@@H](CCN1C(=O)CN1CCOCC1)[C@H](CO)N2` gave Pf Dd2 growth -31.2 and C diff HTS 1.9.
For C[C@@H]1CCCCO[C@H](CN(C)C(=O)Nc2ccc(F)cc2)[C@H](C)CN([C@H](C)CO)C(=O)c2cc(NS(C)(=O)=O)ccc2O1 the results were T cruzi growth-1 59.6, Pf Dd2 growth -23.8 and C diff HTS 4.7.
CC(C)NC(=O)N1[C@H](CO)[C@@H](c2ccc(C#CC3CCCCC3)cc2)[C@@H]1C#N was read as T cruzi growth-1 98.6*, Pf Dd2 growth -49.3, C diff HTS -4.3, T cruzi growth-2 93.8, T cruzi growth-3 105.5*, NIH3T3 tox -19.7 and 3T3 cytotox 2 104.9*.
For N#C[C@@H]1[C@@H](c2ccc(C#CC3CCCC3)cc2)[C@H](CO)N1C(=O)Nc1ccc(F)cc1 the results were T cruzi growth-1 91.7, Pf Dd2 growth -24.3 and C diff HTS -0.2.
`CN1c2ccc(-c3ccccc3)cc2[C@@H]2[C@@H](CCN2C(=O)Cc2ccccn2)[C@@H]1CO` gave T cruzi growth-1 98.8*, Pf Dd2 growth -31.8, C diff HTS -10.8, T cruzi growth-2 105.5*, T cruzi growth-3 57.6, NIH3T3 tox -7.8 and 3T3 cytotox 2 -5.6.
`C[C@H]1CN([C@@H](C)CO)C(=O)Cc2cc(NS(=O)(=O)c3ccc(Cl)cc3)ccc2O[C@@H]1CN(C)Cc1ccccc1` gave T cruzi growth-1 101.8*, Pf Dd2 growth -26.2, C diff HTS -1.0, T cruzi growth-2 104.5*, T cruzi growth-3 50.5, NIH3T3 tox -14.7 and 3T3 cytotox 2 82.6*.
CN(C)C(=O)c1cccc(-c2ccc([C@@H]3[C@@H](CO)N4CCCCN(S(C)(=O)=O)C[C@@H]34)cc2)c1 was read as T cruzi growth-1 99.3*, Pf Dd2 growth 34.1, C diff HTS -7.8, T cruzi growth-2 inconclusive, T cruzi growth-3 -23.8, NIH3T3 tox -6.7 and 3T3 cytotox 2 13.6.
`Cn1cnc(S(=O)(=O)N2CCCCN3[C@H](CO)[C@H](c4ccc(C#CC5CC5)cc4)[C@H]3C2)c1` gave T cruzi growth-1 14.2 and Pf Dd2 growth 15.6.
`CNC[C@@H]1Oc2cc(C#Cc3ccccc3)ccc2S(=O)(=O)N([C@H](C)CO)C[C@H]1C` gave Pf Dd2 growth -66.0 and C diff HTS 24.4.
C[C@@H]1CN([C@H](C)CO)C(=O)Cc2cc(NC(=O)C3CCCCC3)ccc2O[C@@H]1CN(C)Cc1ccccc1 was read as T cruzi growth-1 68.7, Pf Dd2 growth -23.5 and C diff HTS -11.5.
Screening COc1ccc(-c2cnc3c(c2)C(=O)N([C@H](C)CO)C[C@H](C)[C@H](CN(C)C(=O)Cc2ccncc2)O3)cc1 returned T cruzi growth-1 50.0, Pf Dd2 growth -33.1 and C diff HTS 5.8.
C[C@H]1CCCCO[C@H](CN(C)S(=O)(=O)c2ccc(F)cc2)[C@@H](C)CN([C@@H](C)CO)C(=O)c2cc(NC(=O)c3ccccc3)ccc2O1 was read as Pf Dd2 growth -74.5 and C diff HTS -8.4.
For N#C[C@H]1[C@@H](c2ccc(C#CC3CCCCC3)cc2)[C@@H](CO)N1C(=O)Nc1ccc(F)cc1 the results were Pf Dd2 growth -2.8 and C diff HTS 67.3.
Screening CC(=O)Nc1ccc2c(c1)C(=O)N(C)[C@@H]1CC[C@H](CC(=O)N3CCc4ccccc4C3)O[C@@H]1CO2 returned T cruzi growth-1 10.2, Pf Dd2 growth -0.5 and C diff HTS -5.8.
`O=C(C[C@@H]1CC[C@@H](NC(=O)c2ccccc2)[C@H](CO)O1)NCc1ccc(Oc2ccccc2)cc1` gave T cruzi growth-1 -34.4, Pf Dd2 growth -4.8 and C diff HTS 0.4.
For CN1c2ccc(-c3cccc(C#N)c3)cc2[C@H]2[C@H](CCN2C(=O)C2CC2)[C@H]1CO the results were Pf Dd2 growth -44.2 and C diff HTS 5.5.
Screening COc1ccc(S(=O)(=O)N(C)C[C@H]2Oc3cc(Br)ccc3S(=O)(=O)N([C@H](C)CO)C[C@H]2C)cc1 returned T cruzi growth-1 inconclusive, Pf Dd2 growth -25.9, C diff HTS 4.5, T cruzi growth-2 102.0*, T cruzi growth-3 38.1, NIH3T3 tox 5.0 and 3T3 cytotox 2 54.2*.
For N#C[C@@H]1[C@H](c2ccc(-c3cncnc3)cc2)[C@@H](CO)N1C(=O)Cc1ccccc1 the results were T cruzi growth-1 88.1, Pf Dd2 growth 31.1 and C diff HTS -9.6.
For CC(C)NC(=O)N1[C@@H](C#N)[C@H](c2ccc(C#CC3CC3)cc2)[C@@H]1CO the results were T cruzi growth-1 104.4*, Pf Dd2 growth -43.2, C diff HTS -8.8, T cruzi growth-2 105.1*, T cruzi growth-3 inconclusive, NIH3T3 tox 3.3 and 3T3 cytotox 2 57.5*.
`Cc1ccc(-c2ccc3c(c2)O[C@H](CN(C)C(=O)Nc2ccccc2)[C@H](C)CN([C@@H](C)CO)S3(=O)=O)cc1` gave Pf Dd2 growth -12.6 and C diff HTS -0.5.
